# Source: PubChem BioAssay (The Scripps Research Institute Molecular Screening Center)
# GAA850 FXN act: increases GAA850 frataxin promoter reporter activity; AID 540364; activation, % at 6 µM; hit rate 0.56% among 360,000; HEK293 lucGAA850 FXN promoter luciferase reporter, 24 h; percent of 10 µM SAHA response;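 active = activation above the average of all compounds screened plus 3 SD, cutoff fixed separately per campaign, cut at about 7.5% in these data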;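 also: 0% = DMSO wells and 100% = 10 µM SAHA wells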
# hgDAF-12 ag: agonists of H. glycines DAF-12 nuclear receptor; activation, % at 6.8 µM; HEK293 GAL4-hgDAF12 UAS-luciferase reporter, agonist luminescence; normalized to butyrate control; hit rate 1.8% among 370,000;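 active = activation above a cutoff set at the mean of all screened compounds plus 3 SD, cut at about 10% in these data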;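 also: 0% = DMSO wells and 100% = sodium butyrate wells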
# hcDAF12 agonist: activators of H. contortus DAF-12 nuclear receptor | AID 652067 | HEK293 hcDAF-12 lit1-tk-luc reporter, luminescence; 0% DMSO, 100% Δ7-dafachronic acid | hit rate 1.4% among 370,000 | activation, % at 6.8 µM;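 active = activation above the mean of all tested compounds plus 3 SD, cut at about 5.5% in these data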;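 also: 100% = response to 3 µM Δ7-dafachronic acid high control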
# ssDAF12 agonist: activators of S. stercoralis DAF-12 nuclear receptor; HEK293 ssDAF-12/GRIP1 lit1-tk-luc reporter, luminescence; % of 3 µM dafachronic acid response; activation, % at 6.8 µM; hit rate 1% among 370,000; AID 652126;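 active = activation above the mean over all tested compounds plus 3 SD, cut at about 0.9% in these data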;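 also: 0% = DMSO-only wells and 100% = 3 µM delta7-dafachronic acid wells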
# DAX1 inh-1: DAX1 (NR0B1) inhibition, primary screen; HEK293T StAR-luciferase reporter, SF-1/DAX-1 repression relief; inhibition, % at 6.8 µM; hit rate 1.1% among 370,000; AID 652010;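 active = inhibition above the mean over all tested compounds plus 3 SD, cut at about 3.6% in these data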;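 also: 0% = DAX-1 cells with DMSO and 100% = cells lacking DAX-1 with DMSO; higher inhibition means more luminescence from relief of DAX-1 repression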
# DAX1 inh-2: NR0B1 (DAX1) inhibition; P51843; HEK293 Gal4-DAX1 luciferase reporter, luminescence; inhibition, % at 6.75 µM; hit rate 0.99% among 340,000;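 active = inhibition above the mean over all tested compounds plus 3 SD, cut at about 4.2% in these data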;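 also: 0% = DAX1-transfected cells with DMSO and 100% = empty-vector control cells with DMSO; inhibition shows as a rise in luminescence from relieved DAX1 repression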
# Target sequence (P51843 207-470 limits assumed): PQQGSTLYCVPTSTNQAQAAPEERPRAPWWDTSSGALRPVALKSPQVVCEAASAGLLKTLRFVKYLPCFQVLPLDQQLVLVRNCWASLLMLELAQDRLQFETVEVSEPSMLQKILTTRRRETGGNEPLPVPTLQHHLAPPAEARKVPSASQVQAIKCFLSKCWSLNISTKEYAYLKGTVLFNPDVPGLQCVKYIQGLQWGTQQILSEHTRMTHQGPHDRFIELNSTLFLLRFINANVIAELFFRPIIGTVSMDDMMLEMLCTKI
# Active calls of the source: *; nt = not tested or not shown. In the library only some 4.5% were active in any assay of this set; here they are far more common.
SMILES,GAA850 FXN act,hgDAF-12 ag,hcDAF12 agonist,ssDAF12 agonist,DAX1 inh-1,DAX1 inh-2
CN(CCOC(=O)c1cccs1)C1CN(Cc2cn(Cc3ccccc3Cl)nn2)S(=O)(=O)C1 (stereo not drawn),nt,4.8,1.3,-0.7,1.0,nt
CCN1CCN(Cc2ccc(NC(=O)Nc3ccc(OC)cc3)cc2)CC1,3.0,9.3,-0.3,-0.8,-0.4,4.3*
Cc1cc(C)n2c(SCC#N)nnc2n1,-2.6,-2.7,-1.4,-0.9,-0.8,4.6*
CC(C)(C)c1ccc(S(=O)(=O)N2CCCC(C(=O)N3CCN(Cc4ccccc4)CC3)C2)cc1 (stereo not drawn),nt,-1.6,-3.2,-1.9,-2.8,nt
O=C(Nc1ccc(Cl)c(Cl)c1)C1CCCN1S(=O)(=O)c1cccc2cccnc12 (stereo not drawn),nt,-1.8,-5.2,-2.1,-2.9,nt
CC(=O)Nc1cccc2c1C(=O)N(c1ccc(C)cc1)C2=O,1.7,2.5,6.0*,0.4,1.6,0.0
CCN(C(=O)c1cccc2c1-c1ccccc1C2=O)c1ccccc1,nt,2.8,0.1,-0.6,-0.5,nt
Cc1cnc(C(=O)NCCc2ccc(Cl)cc2)cn1,4.8,6.5,0.9,-0.6,4.0*,-0.1
Fc1ccc(-c2nnc(Cc3ccc(Cl)cc3)o2)cc1,5.1,12.1*,-0.7,-0.6,1.3,1.5
O=C(c1ccccc1)N1CC[C@H]2[C@H](CCCN2Cc2ccccc2)C1,nt,-0.2,1.4,-1.6,0.4,nt
Cc1ccc(NC(=O)Nc2ncnc3nc[nH]c23)cc1,4.8,12.2*,1.6,-0.7,1.9,2.6
COCCCN1C(=O)[C@H](CC(=O)NCc2cccc3ccccc23)[C@]2(C(=O)OC)CCCCC=C12,nt,0.7,-0.7,-0.9,-0.7,nt
O=C(Nc1nnc(/C=C/c2ccccc2)s1)c1ccco1,2.0,4.6,0.2,1.6*,-0.2,-1.1
O=C(Nc1ccccc1)c1cc([N+](=O)[O-])ccc1Cl,-1.1,0.4,5.8*,-0.3,-0.7,-0.1
NS(=O)(=O)c1cccc(NC(=O)c2cc(=O)c3ccccc3o2)c1,0.8,4.5,1.8,-1.0,0.1,4.8*
O=C(Nc1nncs1)c1cc2c(s1)CCC2,-0.3,12.4*,1.8,-0.9,3.1,1.4
c1ccc(-c2ccc(-c3nc(-c4ccncc4)no3)cc2)cc1,4.1,7.4,1.6,-1.0,2.7,2.8
COC(=O)[C@H](CC(C)C)N(CCCc1cn(Cc2ccccc2)nn1)S(=O)(=O)c1ccccc1Br,nt,1.8,-2.4,-1.9,-2.2,nt
CC1(C)Cc2cccc(OCC(=O)NCCOc3ccccc3)c2O1,3.1,-4.9,-2.0,-1.8,0.6,-1.2
C(=N\N(c1ccccc1)c1ccccc1)/c1ccc2c(c1)OCO2,0.2,-0.4,-1.5,-1.4,0.6,-0.6
Cc1ccc(C(=O)Nc2ccncc2)c(Cl)c1,-0.1,1.6,-1.4,-1.4,-0.7,-2.1
CCOc1ccc(-c2nnc(SCC(=O)Nc3ccc4c(c3)c3ccccc3n4CC)n2N)cc1,-2.6,0.5,2.4,-0.9,-0.3,0.2
Cn1ncc2c(Nc3ccc4ccccc4c3)ncnc21,4.2,12.5*,1.9,-1.6,2.1,2.4
Cc1ccc(-n2nc3ccc(N)cc3n2)cc1Cl,-1.4,6.1,6.2*,0.1,2.1,1.6
Cc1ccsc1C(=O)Nc1nccs1,1.2,4.5,0.3,0.3,0.4,1.0
SMILES,GAA850 FXN act,hgDAF-12 ag,hcDAF12 agonist,ssDAF12 agonist,DAX1 inh-1,DAX1 inh-2
CCCc1cc(=O)[nH]c(SCC(=O)Nc2cc(S(=O)(=O)N(CC)c3ccccc3)ccc2Cl)n1,1.8,-0.2,0.0,-0.2,-1.2,-0.1
O=C(O)CC(CC(=O)Nc1ccc(F)c(Cl)c1)c1ccc(Cl)cc1Cl (stereo not drawn),1.3,0.8,-1.2,-2.0,0.5,10.1*
Cc1csc(NC(=O)c2cc(-c3ccco3)nc3ccccc23)n1,2.1,1.3,4.3,8.8*,-0.6,-0.5
COc1cc(Cl)cc(C(c2c(C(=O)O)[nH]c3ccccc23)c2c(C(=O)O)[nH]c3ccccc23)c1O,-0.1,1.6,5.7*,-0.8,0.6,1.3
CC(=O)Nc1ccc(Cl)cc1C(=O)O,0.3,0.1,-0.3,0.9*,0.3,0.7
CCOC(=O)/C(=N/Nc1ccccc1)c1csc(Nc2ccccc2)n1,7.4,-0.3,-2.4,-1.9,-0.2,-0.5
O=C(COc1ccccc1Cl)NC(=S)N1CCc2ccccc21,1.3,2.0,5.9*,-1.2,1.0,-0.2
CC(C)(C)NCC(O)CON=C1c2ccccc2-c2ccccc21 (stereo not drawn),-0.9,-3.2,-1.1,-1.8,0.6,5.4*
